“And” between values parts separate entries of the source, which are not always exact repeats. Equal values may be shown once. Results filed as inconclusive are left out. The source made the active and inactive calls. The call rests on the fitted dose curve; in most records, active means well fitted curve in either direction with a large enough effect (not every such curve was filed as active); inconclusive means small, poorly fitted or top-dose-only effect, or another doubt; inactive means flat fitted curve, though single readings scatter.
Assay: NFAT Signaling Pathway (AID 444)
Details: Jurkat NFAT-bla M1, carbachol, beta-lactamase ratio, 5 h; at 7.69 µM (top of the series)
Description: NCGC Assay Overview: The nuclear factor of activated T cells (NFAT) family of transcription factors has been found primarily in most immune system cells and some other non-immune cells. NFAT plays the immunomodulatory role, primarily in T-cell activation and differentiation. NFAT target genes are also involved in the regulation of apoptosis and differentiation in non-immune cell types. The NFAT sequence was engineered to the upstream of the ?-lactamase reporter gene and transfected into Jurkat cells with co-transfection of muscarinic receptor1 [provided by Invitrogen Corp]. When an extracellular stimulus, such as carbachol, binds to the GPCR M1 receptor, it stimulates a signaling cascade that activates NFAT response element and ?-lactamase expression by phosphorylating the NFAT binding protein. This cell based ?-lactamase reporter gene assay can accurately monitor any changes occurring along the NFAT pathway, and can be used for screening small molecule inhibitor or activator upon activation by carbachol EC50 concentration. A small molecular library were screened in a titration series resulting in AC50s (can be either IC50s or EC50s).
NCGC Assay Protocol Summary: The cells were prepared in RPMI 1640 medium containing 0.1% dialyzed FBS and 25 mM HEPES at 1.6 x 10^6cell/ml. The assay was performed in 1536-well plate format as follows: 5 ul of cell preparation 23 nl of compounds 1ul of carbachol (final concentration 1 uM) Briefly centrifuge the plates and incubate at 37 °C for 5 hours 1 ul of CCF4 dye mixture Incubate the plates at RT for 1 hour Read the plate in EnVision plate reader (Ex= 405nm, and Em1=460nm and Em2=530nm). The %Activity was determined from the ratio of 460nm/530nm. Data normalization and AC50 calculations were accomplished using GeneData software.
On the % scale 0 is the no-effect control and ±100 the full control effect.

Row | SMILES | activity change, negative = inhibition
1 | O=C1C2CCN(CC2)C1(CO)CO | -7.28% (inactive)

Same assay, conditions: Jurkat NFAT-bla M1, carbachol, beta-lactamase ratio, 5 h; at 17.2 µM (top of the series)

Row | SMILES | activity change, negative = inhibition
2 | CCOC(=O)c1cc2c(cn1)[nH]c1ccccc12 | 26.1% (inactive)
3 | c1ccc2c(c1)OC[C@@H](C1=NCCN1)O2 | -9.57% (inactive)
4 | c1ccc2c3c([nH]c2c1)CNCC3 | 11% (inactive)
5 | c1cncc([C@@H]2CCCCN2)c1 | -6.22% (inactive)
6 | CCCC(=O)OCC[N+](C)(C)C | 5.08% (inactive)
7 | c1cncc(C2=NCCC2)c1 | -0.876% (inactive)
8 | CNCCc1c[nH]c2ccccc12 | -6.51% (inactive)
9 | COC1=CC(=O)OC(/C=C/c2ccccc2)C1 (stereo not given) | -0.501% (inactive)
10 | COc1ccn(C)c(=O)c1C#N | 6.67% (inactive)
11 | C=CCN1CC[C@]23c4c5ccc(O)c4O[C@@H]2C(=O)CC[C@]3(O)[C@H]1C5 | -9.64% (inactive)
12 | C[C@]12N[C@@H](Cc3ccccc31)c1ccccc12 | -0.0371% (inactive) and -7.29% (inactive)
13 | CN1CC[C@@]23CCCC[C@@H]2[C@@H]1Cc1ccc(O)cc13 | -12.7% (inactive)
14 | C[C@@]1(CO)[C@H](O)CC[C@@]2(C)[C@H]1CC[C@H]1C[C@@H]3C[C@@]12CC[C@]3(O)CO | 10.1% (inactive)
15 | CN(C)[C@@H]1C(=O)C(C(N)=O)=C(O)[C@@]2(O)C(=O)C3=C(O)c4c(O)ccc(Cl)c4[C@@](C)(O)C3C[C@@H]12 (stereo not given in full) | 0.867% (inactive)
16 | COc1ccc2[nH]cc(CCN(C)C)c2c1 | -12.1% (inactive)
17 | COc1ccc2c3c([nH]c2c1)C(C)=NCC3 | -3.75% (inactive)

Same assay, conditions: Jurkat NFAT-bla M1, carbachol, beta-lactamase ratio, 5 h; at 38 µM (top of the series)

Row | SMILES | activity change, negative = inhibition
18 | COC(=O)c1cc2c(cn1)[nH]c1ccccc12 | -0.308% (inactive)
19 | COC(=O)N1CCN(C(=O)Cc2ccc(Cl)c(Cl)c2)[C@H](CN2CCCC2)C1 | -16% (inactive)
20 | NC[C@H](CP(=O)(O)O)c1ccc(Cl)cc1 | 3.15% (inactive)
21 | CN1CCN(c2ccc3ccccc3n2)CC1 | -20.6% (inactive)
22 | c1ccc2c(c1)OC[C@@H](C1=NCCN1)O2 | -27.1% (inactive)
23 | CN1C(=O)CCS(=O)(=O)[C@H]1c1ccc(Cl)cc1 | 2.77% (inactive)
24 | N[C@H](CP(=O)(O)O)C(=O)O | 5.18% (inactive)
25 | Oc1ccc2c3c1O[C@H]1c4oc5ccccc5c4C[C@]4(O)[C@H](C2)N(CC2CC2)CC[C@@]314 | -24.9% (inactive)
26 | N[C@H](CCCCCP(=O)(O)O)C(=O)O | 7.92% (inactive) and -0.366% (inactive)
27 | COc1ccc(CCN)cc1O | -3.06% (inactive)
28 | N[C@H](C(=O)O)c1cc(=O)[nH]o1 | 2.26% (inactive)
29 | C[C@@H](Cc1ccc(OCC(=O)O)cc1)NC[C@H](O)c1cccc(Cl)c1 | -11.2% (inactive)
30 | C=CCN1CC[C@@]23c4c5ccc(O)c4O[C@H]2/C(=N\N=C2/CC[C@@]4(O)[C@H]6Cc7ccc(O)c8c7[C@@]4(CCN6CC=C)[C@@H]2O8)CC[C@]3(O)[C@@H]1C5 | -21.2% (inactive)
31 | COc1cc(CCN)ccc1O | 5.48% (inactive)
32 | Cc1o[nH]c(=O)c1C[C@H](N)C(=O)O | -2.02% (inactive)
33 | CC[C@]1(C2=NCCN2)Cc2ccccc2O1 | -18.1% (inactive)
34 | O=C1CC[C@@]2(O)[C@H]3Cc4ccc(O)c5c4[C@@]2(CCN3CC2CC2)[C@@H]1O5 | 8.31% (inactive)
35 | CN1CC[C@@]23CCCC[C@@H]2[C@@H]1Cc1ccc(O)cc13 | -7.37% (inactive)
36 | Oc1ccc2c3c1O[C@H]1c4[nH]c5ccccc5c4C[C@]4(O)[C@H](C2)N(CC2CC2)CC[C@@]314 | 3.02% (inactive)
37 | COc1ccc2[nH]cc(CCN(C)C)c2c1 | -5.37% (inactive)
38 | CN1[C@@H]2CC[C@H]1CC(O[C@@H](c1ccccc1)c1ccc(Cl)cc1)C2 (stereo not given in full) | -69.3% (active)
39 | C[C@H](N)Cc1cnc[nH]1 | 4.34% (inactive)
40 | O=C1NCN(c2ccccc2)C12CCN(C[C@H]1COc3ccccc3O1)CC2 | 1.71% (inactive)

Reference: PubChem BioAssay (NCATS)
